From the OligoGym collection

biological target: GGH; experiment: pooled miR-30 sensor sort-seq; sequence = guide strand; conditions: shRNA
Also: reference of the scale not given here.

Sequence	sensor-assay potency score (higher = more potent)
ATACTGGATACTTATATCCTTC	-0.969
TTTAACTTTTCATTCATTGTAA	0.207
TTGAAAAACTTCTTTAACTTTT	-0.924
TTCTCTGTAAGATCCAGCCTTA	-0.166
TATTTCATAGTCTTTCTCTGTA	0.438
TGAACTGATAAATCAATGCTTT	-0.538
AAATTCTGGAACATTCTGCTGT	0.666
TTAGCATAATCTGAGCGTCTGA	-0.339
TTAATAAGCACTCTCCACTAAT	-1.04
TAAGACATTGAAAAACTTCTTT	-0.164
TTTCTCTGTAAGATCCAGCCTT	-0.286
TTGACCTCCAGTGAAGTTCAGC	-0.539

biological target: GH2; experiment: as above; conditions: shRNA

Sequence	sensor-assay potency score (higher = more potent)
TAGGTTAGATTTCTGCTGCGTT	0.0139
TTAAACTCCTGATAGGTGTCAT	-0.0284
TTGAGCAGTGCGTCATCGTTGT	0.36
TATGCCAGCTGGTACAGGCGAC	-1.2
AAGGTGTTGGAATAGACTCTGA	-0.802
TTCTTCAAACTCCTGATAGGTG	-0.633
TCAAACTTGCTGTAGGACTGAT	0.205
TAGACTCTGAGAAGCAGAGGGA	0.323
TAGACGTTGCTGTCCGAGGCGC	-0.468
ATAGGTGTCATATGCCAGCTGG	-0.725
